Reference: PubChem BioAssay (Tox21)
Where “and” joins values, the source holds several entries; their conditions need not be identical. Equal values may be shown once. Results filed as inconclusive are left out. Entries that show only a call come without a potency. More than one record can exist for a structure, and the calls need not agree. Calls of active or inactive are those of the source. The call rests on the fitted dose curve; in most records, active means well fitted activation curve with a large enough effect in the signal ratio in the repeat runs (not every such curve was filed as active); inconclusive means weak or mixed curves, or effect the other way; inactive means flat fitted curve, though single readings scatter; the % refers to the signal ratio.
Potency means the concentration at half of the fitted maximal effect.

What follows are compounds tested against Estrogen receptor beta (Homo sapiens) (UniProt Q92731) (assay: qHTS assay to identify small molecule agonists of the estrogen receptor beta (ER-beta) signaling pathway (AID 1259377)). Details: ER-beta-UAS-bla HEK293T, beta-lactamase FRET ratio, 16 h; series mostly up to 92.4 µM.
Estrogen receptor beta (Homo sapiens), sequence (Q92731 whole entry, looked up): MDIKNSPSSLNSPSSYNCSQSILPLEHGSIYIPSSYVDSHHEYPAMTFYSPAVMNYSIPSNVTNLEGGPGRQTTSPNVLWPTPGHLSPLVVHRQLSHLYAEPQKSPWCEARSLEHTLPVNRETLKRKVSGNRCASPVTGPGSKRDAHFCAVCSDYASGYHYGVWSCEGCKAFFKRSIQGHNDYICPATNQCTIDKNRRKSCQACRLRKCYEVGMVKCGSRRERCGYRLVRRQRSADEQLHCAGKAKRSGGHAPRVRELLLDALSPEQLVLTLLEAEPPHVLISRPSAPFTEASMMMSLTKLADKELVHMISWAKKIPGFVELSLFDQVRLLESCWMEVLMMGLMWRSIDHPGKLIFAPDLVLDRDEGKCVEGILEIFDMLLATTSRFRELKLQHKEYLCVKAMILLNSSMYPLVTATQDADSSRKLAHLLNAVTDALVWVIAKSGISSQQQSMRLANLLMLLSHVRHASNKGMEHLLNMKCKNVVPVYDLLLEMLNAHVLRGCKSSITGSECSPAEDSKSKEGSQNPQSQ
From the text: U.S. Tox21 Program National Center for Advancing Translational Sciences [NCATS] NIH Chemical Genomics Center [NCGC] U.S. Environmental Protection Agency [EPA] National Institutes of Environmental Health Sciences [NIEHS] National Toxicology Program [NTP] U.S. Food and Drug Administration [FDA] Tox21 Assay Overview: Estrogen receptor (ER), a nuclear hormone receptor, plays an important role in development, metabolic homeostasis and reproduction. Two subtypes of ER, ER-alpha and ER-beta, have similar expression patterns with some uniqueness in both types. Endocrine disrupting chemicals (EDCs) and their interactions with steroid hormone receptors like ER causes disruption of normal endocrine function. To identify the compounds that activate ER signaling, an ER beta-UAS-bla GripTite cell line (Life technologies, Madison, WI, USA) containing a beta-lactamase reporter gene under the control of an Upstream Activator Sequence (UAS) was used to screen Tox21 10K compound library.
Tox21 Assay Protocol Summary: ER-beta-UAS-bla HEK293T cells were dispensed at 2,000 cells/5 uL of assay medium containing 2% charcoal stripped FBS per well into black wall/clear-bottom 1536-well plates using a Multidrop Combi (ThermoFisher Scientific, Waltham, MA) dispenser. After the assay plates were incubated at a 37C and 5% CO2 for 6 hr, 23 nL of compounds dissolved in DMSO, positive controls or DMSO only was transferred to the assay plate by a Pintool station (Kalypsys, San Diego, CA). The plates were incubated at 37C and 5% CO2 for 16 hr. Then 1 uL of LiveBLAzerTM B/G FRET substrate was added using a BioRAPTR FRD (Flying Reagent Dispenser, Aurora Discovery, San Diego, CA). After the plates were incubated at room temperature for 2 hours, fluorescence intensity was measured by an Envision plate reader (PerkinElmer, Shelton, CT).
With O=[N+]([O-])c1ccc(O)c([N+](=O)[O-])c1 the Potency was “inactive”. With NNC(=S)NN the Potency was “inactive”. In the case of Cc1cc(C)cc(C)c1, the Potency is reported as “inactive”. CNC(=O)N(C)c1nnc(C(C)(C)C)s1 was tested, and the Potency was “inactive”. With Cc1ccccc1[N+](=O)[O-] the Potency was “inactive”. In the case of c1ccc(P(c2ccccc2)c2ccccc2)cc1, the Potency is reported as “inactive”. With Oc1cc(Cl)ccc1Oc1ccc(Cl)cc1Cl the Potency was “inactive”. Nc1ccncc1 was tested, and the Potency was “inactive”. In the case of CC(C)C(=O)OCC(C)(C)C(OC(=O)C(C)C)C(C)C (stereo not given), the Potency is reported as “inactive and 27.3 µM (active)”. In the case of C=CC(=O)OCCO, the Potency is reported as “inactive”. CC1(C)C(C=C(Cl)Cl)C1C(=O)OC(C#N)c1cccc(Oc2ccccc2)c1 (stereo not given) was tested, and the Potency was “inactive”. In the case of c1nc[nH]n1, the Potency is reported as “inactive”. In the case of O=P(Oc1ccccc1)(Oc1ccccc1)Oc1ccccc1, the Potency is reported as “inactive”. With C=CCc1ccc(OC)cc1 the Potency was “inactive”. For O=C(NC(=O)c1c(F)cccc1F)Nc1ccc(Cl)cc1, the Potency was “inactive”. In the case of C[C@]12CCC(=O)C[C@@H]1CC[C@@H]1[C@@H]2CC[C@]2(C)[C@@H](O)CC[C@@H]12, the Potency is reported as 853 nM (active) and 546 nM (active). For CN(C)C(=O)Nc1ccc(Cl)cc1, the Potency was “inactive”. O=C(Nc1ccc(Br)cc1)c1cc(Br)cc(Br)c1O was tested, and the Potency was “inactive”. In the case of CCCCN(CC)c1c([N+](=O)[O-])cc(C(F)(F)F)cc1[N+](=O)[O-], the Potency is reported as “inactive”. For CCC(CC)Nc1c([N+](=O)[O-])cc(C)c(C)c1[N+](=O)[O-], the Potency was “inactive”. With C#C[C@]1(O)CC[C@H]2[C@@H]3CCC4=CC(=O)CC[C@]4(C)[C@H]3CC[C@@]21C the Potency was “inactive”. With O=C(O)C(F)(F)C(F)(F)C(F)(F)C(F)(F)C(F)(F)C(F)(F)C(F)(F)F the Potency was “inactive”. In the case of CCC(C)c1cc([N+](=O)[O-])cc([N+](=O)[O-])c1O (stereo not given), the Potency is reported as “inactive”. For O=[N+]([O-])c1c(Cl)c(Cl)c(Cl)c(Cl)c1Cl, the Potency was “inactive”. With CC(O)CCO (stereo not given) the Potency was “inactive”. In the case of Nc1ccc(-c2ccc(N)c(N)c2)cc1N, the Potency is reported as “inactive”. With Cc1cc(Cl)ccc1OCCCC(=O)O the Potency was “inactive”. With COC(=O)c1sccc1S(=O)(=O)NC(=O)Nc1nc(C)nc(OC)n1 the Potency was “inactive”. With O=C1C=CC(=O)C=C1 the Potency was “inactive”. With OCC(O)CO the Potency was “inactive”. For O=[N+]([O-])c1cccc2ccccc12, the Potency was “inactive”. Cc1cccc(N)c1N was tested, and the Potency was “inactive”. For CCCCOCCOP(=O)(OCCOCCCC)OCCOCCCC, the Potency was “inactive”. With Nc1c(Cl)cc([N+](=O)[O-])cc1Cl the Potency was “inactive”. In the case of O=S(=O)(Oc1ccc(Cl)cc1)c1ccc(Cl)cc1, the Potency is reported as “inactive”. In the case of CC(C)NC(C)C, the Potency is reported as “inactive”. With CCCCN(CCCC)N=O the Potency was “inactive”. For Nc1cccnc1, the Potency was “inactive”. CCCCCCCCOC(=O)c1ccccc1C(=O)OCCCCCCCC was tested, and the Potency was “inactive”. In the case of CC(C)N(C(=O)SCC(Cl)=C(Cl)Cl)C(C)C, the Potency is reported as “inactive”.
